# Compound activity: PubChem BioAssay, several laboratories
# Shn3 inh set2: Schnurri-3 reporter inhibition in Clone20 osteoblasts; Clone20 osteoblast Shn3 3'UTR firefly luciferase, 24 h; inhibition, % at 12.5 µM; actives 0.52% (n = 360,000); AID 588674;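 active = mean inhibition of at least 75% with every replicate also reaching 75%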;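 note: 0% = median of neutral control wells and 100% = pilot-screen positive control compound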
# Beta cell apopt: beta cell apoptosis inhibition; INS-1E cytokine-induced death, ATP luminescence, 48 h; percent of positive-control rescue, neutral wells zero; actives 0.8% (n = 300,000); protection from apoptosis, % (concentration not given with the values);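 active = Every replicate reaches about 75%, or at least half do and their mean reaches it too, limit read from the data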;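 note: 0% = cytokine-treated negative control wells and 100% = positive control rescue; higher means more ATP so stronger rescue from cytokine killing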
# Gli-Sufu block: Gli-Sufu pathway antagonism | Sufu-KO-LIGHT fibroblasts, Gli luciferase reporter luminescence | inhibition, % at 5 µM | actives 0.74% (n = 340,000);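 active = inhibition above about 55%, limit read from the data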;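 note: 0% = DMSO-treated cells and 100% = wells with medium but no cells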
# PAX8 reporter: lowers PAX8-driven luciferase in RMG-I cells | RMG-I TPO-luciferase reporter, SteadyGlo, 24 h | AID 652154 | inhibition, % at 12.6 µM | actives 1.2% (n = 360,000);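 active = mean replicate inhibition at least 60% with every replicate also reaching 60%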;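 note: luciferase light reporting Pax8 driven TPO promoter activity; plate controls were median of neutral control wells for no effect and mitoxantrone controls for full effect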
# CSC inhib: blocks cancer stem cells | inhibition, % at 7.5 µM | actives 1.1% (n = 300,000) | cancer stem cell-like cells viability, luminescence | AID 2717; in the data active = inhibition above about 75%; tested in HMLE shEcad cells
# Mdm2-MdmX inh: inhibitors of human Mdm2/MdmX interaction | inhibition, % at 8 µM | SaOS-2 split-luciferase Mdm2/MdmX complementation, luminescence | O15151+Q00987 | actives 3% (n = 330,000);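 active = inhibition of at least 50% at 8 µM in the primary screen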
# Target sequence (O15151 whole entry, looked up): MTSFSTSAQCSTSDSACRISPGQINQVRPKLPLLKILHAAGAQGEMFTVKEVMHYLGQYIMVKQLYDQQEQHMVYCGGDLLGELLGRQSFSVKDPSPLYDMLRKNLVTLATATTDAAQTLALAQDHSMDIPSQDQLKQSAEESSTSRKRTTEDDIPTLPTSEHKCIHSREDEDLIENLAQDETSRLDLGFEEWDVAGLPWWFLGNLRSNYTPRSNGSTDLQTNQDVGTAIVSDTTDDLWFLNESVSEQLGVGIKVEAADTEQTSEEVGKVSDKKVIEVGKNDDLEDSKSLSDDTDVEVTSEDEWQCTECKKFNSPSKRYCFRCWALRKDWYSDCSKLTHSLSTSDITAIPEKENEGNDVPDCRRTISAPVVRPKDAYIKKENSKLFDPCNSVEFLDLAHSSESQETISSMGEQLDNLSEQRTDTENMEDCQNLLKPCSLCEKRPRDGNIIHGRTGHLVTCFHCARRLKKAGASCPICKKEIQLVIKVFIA
# Target sequence (Q00987 whole entry, looked up): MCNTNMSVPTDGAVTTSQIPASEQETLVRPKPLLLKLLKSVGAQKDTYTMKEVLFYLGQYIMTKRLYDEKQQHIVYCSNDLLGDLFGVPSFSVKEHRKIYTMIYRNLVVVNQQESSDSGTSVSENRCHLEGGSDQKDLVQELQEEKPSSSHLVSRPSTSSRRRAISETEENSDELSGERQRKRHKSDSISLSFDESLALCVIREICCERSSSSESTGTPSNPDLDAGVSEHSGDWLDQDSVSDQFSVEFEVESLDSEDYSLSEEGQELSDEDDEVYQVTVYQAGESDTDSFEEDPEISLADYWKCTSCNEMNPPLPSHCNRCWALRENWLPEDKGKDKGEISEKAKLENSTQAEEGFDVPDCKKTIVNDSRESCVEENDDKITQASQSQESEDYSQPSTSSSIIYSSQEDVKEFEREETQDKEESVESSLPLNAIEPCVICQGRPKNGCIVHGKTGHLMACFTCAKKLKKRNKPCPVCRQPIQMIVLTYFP
# Mdm2-MdmX conf: human Mdm2/MdmX binding inhibition, confirmed; actives 55% (n = 10,000); luminescent assay; shares compounds with Mdm2-MdmX inh; inhibition, % at 8 µM; AID 489028; in the data active = inhibition above about 40%
# FLuc counter: inhibits full-length luciferase, flagging false Mdm2/MdmX hits; shares compounds with Mdm2-MdmX inh; SaOS-2 full-length luciferase counterscreen, luminescence; inhibition, % at 8 µM; actives 77% (n = 6,200); AID 504607;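 active = mean inhibition at 8 µM reaching about 37%, which flags the compound as non-specific, limit read from the data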;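 note: p53-null SaOS-2 cells with luciferase driven by a doxycycline-inducible promoter; compound on cells about two nights before reading with doxycycline added after day one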
# Starred values were filed as active, the others as inactive; ? = inconclusive; · = no result given. Rows were chosen to be rich in hits. Some 4% of all compounds tested hit in one or more screens of this group.
SMILES,Shn3 inh set2,Beta cell apopt,Gli-Sufu block,PAX8 reporter,CSC inhib,Mdm2-MdmX inh,Mdm2-MdmX conf,FLuc counter
CCC(CC)N1CCN(Cc2nc3ccc([N+](=O)[O-])cc3c(=O)n2-c2ccccc2F)CC1,-22.2,-4.1,26.5,28.0,-8.2,1.7,·,·
CN(C)CC1CCCCC1C1(O)c2ccccc2CSc2sccc21 (stereo not given),2.9,5.1,7.6,·,11.7,60.7*,55.4*,54.1*
O=C(/C=C\Nc1ccc2c(c1)OCO2)c1ccccn1,61.5,7.4,-6.4,·,-13.8,72.2*,64.5*,38.9*
O=C(CCN1C(=O)/C(=C\c2ccccc2F)SC1=S)Nc1ccc(C(=O)O)c(O)c1,3.6,2.8,·,6.9,-5.5,5.1,·,·
Cc1nn(-c2ccc(F)cc2)c2nc(N)c(C#N)c(-c3ccc(O)c(O)c3)c12,16.2,-1.7,27.2,51.6,30.6,61.1*,29.4,·
Cc1cc(=O)[nH]c(N/N=C/c2ccccn2)n1,89.4*,95.0*,46.1,53.2,107.2*,79.9*,77.5*,58.9*
Cc1noc(C)c1NC(=O)N1C[C@@H](O)COC[C@@H]2O[C@H](CC(=O)N3CCc4ccccc4C3)CC[C@H]21,·,·,·,5.4,·,·,·,·
Cc1ccc(CN=C(N)Nc2nc(C)cc(C)n2)cc1,30.8,8.7,-2.5,15.5,55.9,68.4*,59.4*,63.4*
CN(C)CCNC(=O)c1ccc(COc2ccc(Cl)cc2Cl)cc1,-6.7,2.1,6.0,·,53.8,62.4*,17.6,·
CCNc1cc(N2CCCC2)ccc1[N+](=O)[O-],8.7,2.5,0.4,19.4,9.6,51.1*,8.8,·
Oc1cccc(-c2nc3c4c(ncn3n2)-c2ccccc2CC42CCCC2)c1,41.2,-4.5,5.3,·,111.4*,58.3*,7.2,·
CN(C)CCn1c(=N)n(CC(O)c2ccc(Cl)c(Cl)c2)c2ccccc21 (stereo not given),10.7,4.0,5.8,-2.3,5.2,70.6*,55.0*,73.8*
C/C(=N\Nc1ccc([N+](=O)[O-])cc1[N+](=O)[O-])c1cccnc1,0.3,5.6,13.1,-4.8,-3.8,19.1,·,·
Cc1ccnc(NC(=O)CSc2cc(=O)n(C)c3ccccc23)c1,8.6,-15.4,-28.0,·,?,82.5*,75.9*,126.8*
COc1ccc(/C=C2\COc3ccccc3C2=O)c(OC)c1,-26.5,4.5,-10.9,-34.5,60.2,59.3*,34.0,76.2*
CCN(CC(=O)Nc1c(F)cccc1F)C(=O)c1ccc(N2CCOCC2)c([N+](=O)[O-])c1,-4.5,1.2,14.6,0.1,-3.8,15.6,·,·
O=C(Cc1ccccc1)N[C@H]1CC[C@@H](CC(=O)N2CCOCC2)O[C@@H]1CO,·,·,·,6.5,·,·,·,·
O=C(NCCS(=O)(=O)NCc1ccccc1)c1ccc2c(c1)OCO2,-3.0,-2.1,-7.3,-2.1,·,24.7,·,·
C[C@H]1CN([C@@H](C)CO)C(=O)Cc2cc(NC(=O)C3CC3)ccc2O[C@@H]1CN(C)CC1CC1,·,·,·,2.5,·,·,·,·
CC(=O)n1cc(Nc2ccccc2C(=O)O)c2ccccc21,-2.5,-4.7,1.2,·,-3.6,18.5,·,·
CCc1ccc(OCC(=O)NC(=S)Nc2ccc(C(=O)O)cc2)cc1,-7.1,-1.5,-0.5,0.0,3.5,21.5,·,·
Cc1sc2nc(CSc3ccccc3)nc(NCCN(C)C)c2c1C,-58.9,·,10.1,10.3,6.7,7.6,·,·
Cc1ccc(S(=O)(=O)Nc2cccc3ncccc23)s1,83.8,31.9,85.1*,·,-3.7,100.6*,4.5,·
CN(NC(=O)c1cccc(Cl)c1)c1nc(-c2ccccc2)nnc1C(F)(F)F,21.1,7.9,8.3,·,14.7,58.8*,56.6*,53.4*
CC(=O)c1c(-c2ccccc2)[nH]c2ccccc12,4.4,20.2,-7.8,-0.8,32.3,51.9*,32.8,·
COc1cc2nc(SCC(N)=O)n(CCC3=CCCCC3)c(=O)c2cc1OC,8.9,3.5,16.0,·,0.0,79.6*,14.2,·
O=C(CCc1ccccc1)Nc1ccnn1C1CCN(C/C=C/c2ccccc2)CC1,-8.4,-4.5,-4.2,-4.0,17.6,29.2,·,·
